Bioassay records deposited in PubChem BioAssay by National Center for Advancing Translational Sciences (NCATS).
HEK cytotox: kills HEK 293 cells. AID 1345083. actives 6.6% (n = 94,000). HEK 293 viability, ATP luminescence (CellTiter-Glo), 48-72 h. Potency, µM (doses to about 115 µM), most hits filed as inhibitors; also: nearly all actives have a fitted effect of over 60% in size
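HEK 293 cells at 250 cells/well were exposed to compounds by pintool transfer for 48 or 72 hr at 37 degree Celsius, 5% CO2. Viability was read as ATP-coupled luminescence with CellTiter-Glo after 10 min at room temperature.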
GPT2 inh: inhibitors of human GPT2 alanine aminotransferase. actives 0.25% (n = 100,000). AID 1671188. Recombinant GPT2, coupled pyruvate oxidase/HRP Amplex Red fluorescence. Q8TD30. Potency, µM (top dose mostly 57.7 µM), most hits filed as inhibitors; also: nearly all actives have a fitted effect of over 60% in size
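Fluorescence read-out: pyruvate from GPT2 turnover coupled to pyruvate oxidase, HRP and Amplex Red (0.2mM ThPP, 0.2U/mL PO and HRP, 50uM Amplex final). Substrates 250uM a-KG, 2mM L-alanine; enzyme 10ng/uL; 30 min RT.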
NIH3T3 tox: cytotoxic compounds in NIH 3T3 cells. NIH 3T3 viability, CellTiter-Glo ATP luminescence, 48-72 h. Potency, µM (series often up to 96.7 µM), usual class: inhibitors. actives 4.3% (n = 94,000). AID 1345082; also: nearly all actives have a fitted effect of over 55% in size
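Cells were seeded at 400 per well, treated with pin-transferred compound, and kept 48 or 72 hr at 37 °C before CellTiter-Glo addition and luminescence imaging of cellular ATP.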
NPR1 antag: human Npr1 receptor antagonism. HEK293 hNpr1 GloSensor cGMP, ANP-stimulated luminescence. Potency, µM (titrated, usually from 46.3 µM), actives largely listed as inhibitors. actives 1.6% (n = 76,000); calls by dose curve; also: nearly all actives have a fitted effect of over 60% in size
Target sequence (P16066 whole entry, looked up): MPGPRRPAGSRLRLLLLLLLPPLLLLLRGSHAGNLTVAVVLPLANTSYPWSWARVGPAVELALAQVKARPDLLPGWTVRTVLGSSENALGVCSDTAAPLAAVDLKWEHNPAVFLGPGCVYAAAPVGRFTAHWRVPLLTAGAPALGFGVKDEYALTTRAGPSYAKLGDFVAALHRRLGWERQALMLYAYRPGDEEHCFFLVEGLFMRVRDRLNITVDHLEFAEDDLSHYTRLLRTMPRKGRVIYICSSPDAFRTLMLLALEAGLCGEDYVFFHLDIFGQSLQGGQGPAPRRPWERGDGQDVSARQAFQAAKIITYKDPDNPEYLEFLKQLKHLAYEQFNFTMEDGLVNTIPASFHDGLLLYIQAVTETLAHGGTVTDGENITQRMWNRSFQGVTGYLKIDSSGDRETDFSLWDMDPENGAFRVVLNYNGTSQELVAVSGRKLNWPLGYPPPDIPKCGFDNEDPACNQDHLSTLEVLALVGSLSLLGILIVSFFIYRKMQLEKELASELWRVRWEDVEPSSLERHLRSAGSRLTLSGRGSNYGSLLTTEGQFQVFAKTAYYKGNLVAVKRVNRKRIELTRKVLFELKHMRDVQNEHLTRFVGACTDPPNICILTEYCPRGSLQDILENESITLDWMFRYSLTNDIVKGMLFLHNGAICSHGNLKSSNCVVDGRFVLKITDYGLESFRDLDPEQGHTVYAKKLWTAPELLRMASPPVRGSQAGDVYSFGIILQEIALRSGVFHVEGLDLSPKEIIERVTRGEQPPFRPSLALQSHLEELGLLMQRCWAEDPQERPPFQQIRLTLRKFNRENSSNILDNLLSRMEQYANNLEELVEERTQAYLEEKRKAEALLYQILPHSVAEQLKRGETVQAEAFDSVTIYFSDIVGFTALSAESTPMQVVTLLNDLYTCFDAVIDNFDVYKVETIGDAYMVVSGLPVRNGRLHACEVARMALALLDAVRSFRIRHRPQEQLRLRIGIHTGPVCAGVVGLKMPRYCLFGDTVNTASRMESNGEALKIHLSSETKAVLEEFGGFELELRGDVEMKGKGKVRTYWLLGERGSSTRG
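HEK293 cells stably expressing human Npr1 and cGMP GloSensor pGS-40F, loaded 2 h with 2% GloSensor reagent, given compound 30 min at room temperature. Luminescence read before and 20 min after 0.1 nM hNppA.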
FLuc inh: Photinus pyralis luciferase inhibition. P08659. purified P. pyralis luciferase, luminescence, biochemical. Potency, µM (top dose mostly 115 µM), actives largely listed as inhibitors. actives 2.5% (n = 76,000). AID 1347043; also: nearly all actives have a fitted effect of over 65% in size
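Purified P. pyralis luciferase (10nM final) in 50mM Tris acetate pH 7.5, 10mM Mg acetate, 0.01% Tween-20, 0.05% BSA with 10uM D-luciferin and 10uM ATP. Compounds titrated qHTS. Luminescence imaged on CCD.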
NPR1 antag cnf: confirmation of human Npr1 natriuretic peptide receptor antagonists. AID 1347044. Potency, µM (top dose mostly 57.6 µM), hits mostly inhibitors. HEK293 hNpr1 cGMP GloSensor luminescence, ANP-stimulated. actives 76% (n = 1,400). shares compounds with NPR1 antag; calls by dose curve; also: nearly all actives have a fitted effect of over 70% in size
NPR2 antag: selectivity test of Npr1 antagonists against human Npr2; actives 67% (n = 1,400); Potency, µM (series often up to 57.6 µM), most hits filed as inhibitors; AID 1347046; HEK293 hNpr2 GloSensor cGMP luminescence, CNP-stimulated; shares compounds with NPR1 antag; calls by dose curve; also: nearly all actives have a fitted effect of over 70% in size
FLuc counter: inhibits firefly luciferase, false Npr1 antagonist flag | shares compounds with NPR1 antag | purified FLuc enzyme, luminescence, Km substrate | Potency, µM (titrated, usually from 57.6 µM), usual class: inhibitors | actives 0.7% (n = 1,400) | AID 1347047; also: series mostly up to about 58 µM
GloSensor ctrl: control cell line activity, Npr1 antagonist counter-screen | Potency, µM (series often up to 57.6 µM), usual class: inhibitors | AID 1347051 | shares compounds with NPR1 antag | actives 69% (n = 1,400) | HEK293 GloSensor cGMP, SNP-stimulated, luminescence; calls by dose curve; also: nearly all actives have a fitted effect of over 70% in size
Each line names hits and unclear results; the compound was inactive in the other large screens (follow-up assays come after a bar, where shown). Sampled rows, rich in hits. Any-hit rate of the full collection: about 10%. Unless noted, calls follow the shape of the dose curve; as a rule, active = well fitted curve in the direction sought with a large enough effect; inconclusive = small, poorly fitted or top-dose-only effect, or another doubt; inactive = no such curve, though single readings can be large; an effect the other way counts as inactive or inconclusive.

Cc1nn(-c2ccc(F)cc2)c(Oc2ccccc2)c1CCC(=O)NCC1CC1	HEK cytotox inconclusive, GPT2 inh inconclusive, NIH3T3 tox inconclusive, NPR1 antag inconclusive
O=C(OCc1ccccc1)N1CCC2(CC1)C(=O)NN=C2c1cccnc1	HEK cytotox inconclusive, NIH3T3 tox inconclusive, NPR1 antag inconclusive | NPR1 antag cnf 19µM | NPR2 antag 22µM | FLuc counter inactive | GloSensor ctrl 17µM
COc1ccc(C2Cn3nnc(C(=O)N4CCN(C(=O)c5ccc(C)s5)CC4)c3CO2)cc1 (centres undefined)	HEK cytotox inconclusive, NIH3T3 tox inconclusive, NPR1 antag inconclusive | NPR1 antag cnf 24µM | NPR2 antag 24µM | FLuc counter inactive | GloSensor ctrl 24µM
COc1ccc(C(CC(=O)N2CCCC2)c2c[nH]c3ccccc23)cc1 (centres undefined)	HEK cytotox inconclusive, FLuc inh inconclusive
COc1ccc(-n2cc(-c3ccnc(NCCC4CCCN4C)n3)cn2)cc1 (centres undefined)	HEK cytotox inconclusive, NIH3T3 tox inconclusive, FLuc inh inconclusive
COc1ccc2c(c1)nc1n2[C@@H](CNC2CCOCC2)COC1	none
COc1ccc(OC)c(NC(=O)Cn2c(N3CCC(C)CC3)nc(C)cc2=O)c1	HEK cytotox inconclusive, NIH3T3 tox inconclusive, NPR1 antag 13µM | NPR1 antag cnf 22µM | NPR2 antag 22µM | FLuc counter inactive | GloSensor ctrl 24µM
CC(C)=CCN1CCNC(=O)C1CC(=O)O (centres undefined)	none
Cc1ccc(NC(=O)c2cc3n(n2)CC(c2ccc4c(c2)OCO4)OC3)cc1Cl (centres undefined)	HEK cytotox inconclusive, NIH3T3 tox inconclusive, NPR1 antag inconclusive | NPR1 antag cnf inconclusive | NPR2 antag inconclusive | FLuc counter inactive | GloSensor ctrl inactive
COc1ccc(CNC(=O)c2cc3c(s2)CCN(C(=O)c2ccccc2)C3)cc1OC	HEK cytotox inconclusive, NIH3T3 tox inconclusive, NPR1 antag 2.5µM | NPR1 antag cnf 3.4µM | NPR2 antag 4.8µM | FLuc counter inactive | GloSensor ctrl 3.1µM
COc1ccccc1CN1Cc2cc(NS(=O)(=O)c3ccc(C)c(F)c3)ccc2OC(C)C1=O (centres undefined)	HEK cytotox inconclusive, NIH3T3 tox inconclusive
COc1ccccc1C(=O)NC1CCN(c2cc(C(F)(F)F)nc(C)n2)CC1	HEK cytotox inconclusive, NIH3T3 tox inconclusive, NPR1 antag inconclusive | NPR1 antag cnf inconclusive | NPR2 antag inactive | FLuc counter inactive | GloSensor ctrl inconclusive
O=C1COc2ccc(NCc3cccs3)nc2CN1CCOc1ccccc1	HEK cytotox 89µM, NIH3T3 tox inconclusive, NPR1 antag 14µM | NPR1 antag cnf 20µM | NPR2 antag 22µM | FLuc counter inactive | GloSensor ctrl 18µM
O=C(C1CCCC1)N1CC2(CCN(Cc3ccccn3)C2)Cc2ccccc21 (centres undefined)	HEK cytotox inconclusive, NIH3T3 tox inconclusive (no result: NPR1 antag, FLuc inh)
Cc1cc(F)ccc1NC(=O)c1cc2n(n1)CC(c1ccc(Cl)cc1)OC2 (centres undefined)	HEK cytotox inconclusive, NIH3T3 tox inconclusive, NPR1 antag 16µM | NPR1 antag cnf 27µM | NPR2 antag 22µM | FLuc counter inactive | GloSensor ctrl 24µM
COc1cccc(CC(=O)N2CCCn3nc(C)c(-c4ccccc4Oc4ccccc4)c32)c1	HEK cytotox 45µM, GPT2 inh inconclusive, NIH3T3 tox inconclusive, NPR1 antag inconclusive | NPR1 antag cnf inconclusive | NPR2 antag 19µM | FLuc counter inactive | GloSensor ctrl inactive
CCc1ccc(CN2CCCC23Cc2ccccc2CNC3=O)s1 (centres undefined)	HEK cytotox inconclusive, NIH3T3 tox inconclusive (no result: NPR1 antag, FLuc inh) | NPR1 antag cnf inactive | NPR2 antag inactive | FLuc counter inactive | GloSensor ctrl inactive
COc1ccc(-c2ccc(C(=O)Nc3cccc(Cl)c3)c(Cl)c2)nn1	HEK cytotox inconclusive (no result: GPT2 inh, NPR1 antag, FLuc inh)
O=C(CCc1nc2ccccc2s1)N1CCC(c2nc(C3CCOCC3)no2)CC1	HEK cytotox inconclusive
COC(=O)C1=C(C)N=C2SC=C(CC(=O)NCc3ccccc3)N2C1c1cccc(F)c1 (centres undefined)	HEK cytotox inconclusive, NIH3T3 tox inconclusive
NCC1(N2CCOCC2)CCCCC1	none (no result: NPR1 antag, FLuc inh)
O=C(NC1CCCCC1)c1cn2cc(-c3cccnc3)sc2n1	HEK cytotox inconclusive, NIH3T3 tox inconclusive (no result: NPR1 antag, FLuc inh)
Cc1nn2c(c1-c1ccccc1Oc1ccccc1)N(C(=O)Cc1ccc(O)cc1)CCC2	HEK cytotox 89µM, NIH3T3 tox 79µM, NPR1 antag 20µM | NPR1 antag cnf 35µM | NPR2 antag 28µM | FLuc counter inactive | GloSensor ctrl inconclusive
OC(COc1ccccc1CNCC1CCOCC1)CN1CCSCC1 (centres undefined)	none
O=C(Nc1cc(F)cc(F)c1)N1CCC(CCNC(=O)C2(c3ccccc3)CC2)CC1	HEK cytotox 50µM, NIH3T3 tox 32µM | NPR1 antag cnf inactive | NPR2 antag inactive | FLuc counter inactive | GloSensor ctrl inactive
CCc1ccc(CNC(=O)c2cc3n(n2)CC(c2ccc4c(c2)OCO4)OC3)cc1 (centres undefined)	HEK cytotox inconclusive, GPT2 inh inconclusive, NIH3T3 tox inconclusive | NPR1 antag cnf inconclusive | NPR2 antag inactive | FLuc counter inactive | GloSensor ctrl inconclusive
Cc1cccc(NC(=O)NCC2Cn3cccc3CN2C)c1 (centres undefined)	NIH3T3 tox inconclusive
Cc1nn2c(c1-c1ccccc1OCc1ccccc1)N(Cc1ccc(C(=O)O)s1)CCC2	HEK cytotox 35µM, NIH3T3 tox 32µM, NPR1 antag 6.3µM | NPR1 antag cnf 5.4µM | NPR2 antag 7.7µM | FLuc counter inactive | GloSensor ctrl 6.1µM
CS(=O)(=O)c1ccc(-c2cnc([C@@H]3COCCN3Cc3ccncc3)[nH]2)cc1	none
Cc1cc2c(-c3ccccc3O)nc(-c3c(C)noc3C)cc2[nH]1	HEK cytotox inconclusive, NIH3T3 tox inconclusive
Cc1oc(C(O)c2ccccc2F)nc1C(=O)Nc1ccccc1C(N)=O (centres undefined)	HEK cytotox inconclusive, NIH3T3 tox inconclusive, NPR1 antag 25µM | NPR1 antag cnf 31µM | NPR2 antag 35µM | FLuc counter inactive | GloSensor ctrl 35µM
O=C(Nc1ccc(Cl)cc1)c1cc2n(n1)CC(c1ccc3c(c1)OCO3)OC2 (centres undefined)	HEK cytotox inconclusive, NIH3T3 tox inconclusive, NPR1 antag 13µM | NPR1 antag cnf 24µM | NPR2 antag 22µM | FLuc counter inactive | GloSensor ctrl 22µM
Cc1ccc(C2Cn3nnc(C(=O)N4CCN(C(=O)c5cccc(Cl)c5)CC4)c3CO2)cc1 (centres undefined)	HEK cytotox 32µM, NIH3T3 tox inconclusive, NPR1 antag inconclusive | NPR1 antag cnf 15µM | NPR2 antag 22µM | FLuc counter inactive | GloSensor ctrl 14µM
